Screening data as filed in PubChem.
In the library only some 12% were active in any assay of this set; here they are far more common.
L major viab: Leishmania major promastigote growth inhibition. hit rate 9% among 200,000. inhibition, % at 10 µM. Leishmania major promastigotes, resazurin fluorescence viability; in the data active means inhibition above about 50%;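 further: promastigotes grown with compound for 44 hours at 28 °C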
ROMK primary: modulators of human ROMK potassium channel; P48048; hit rate 2% among 130,000; AID 1918; B-score at 10 µM; Tet-inducible ROMK, thallium flux fluorescence; actives lie on both sides;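 active means signal ratio slope over the read window, or its plate-corrected B-score, at least 3 SD from the plate mean, either direction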;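 further: B-score of the F/F0 ratio slope over 7 to 12 s after thallium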
Target sequence (P48048 whole entry, looked up): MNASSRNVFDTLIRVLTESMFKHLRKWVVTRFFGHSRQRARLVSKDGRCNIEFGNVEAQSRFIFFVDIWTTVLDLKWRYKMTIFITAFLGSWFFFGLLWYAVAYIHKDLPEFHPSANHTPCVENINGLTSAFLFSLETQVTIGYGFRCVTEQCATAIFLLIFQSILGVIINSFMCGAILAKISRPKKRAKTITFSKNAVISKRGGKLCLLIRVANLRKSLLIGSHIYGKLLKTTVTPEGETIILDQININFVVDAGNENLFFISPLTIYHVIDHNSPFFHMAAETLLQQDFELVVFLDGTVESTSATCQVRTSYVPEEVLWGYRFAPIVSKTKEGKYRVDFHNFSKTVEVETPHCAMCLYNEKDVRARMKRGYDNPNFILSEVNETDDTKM
Cl transport mod: modulators of human KCC2 chloride dependent transport; KCC2 cells, thallium flux FluoZin-2 fluorescence; B-score of Tl+ flux slope (higher = more flux/activation; lower = inhibition) at 10 µM; hit rate 2.2% among 190,000; AID 1456;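 active means thallium flux slope and its plate-corrected score both differing from the plate sample mean at a set confidence after two filtering rounds, in either direction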;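 further: slope of fluorescence scaled to starting intensity during 10 to 20 s after thallium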
WT yeast gro inh: growth inhibition of WT yeast, mitochondrial fusion screen. mitochondrial fusion phenotypic screen, WT strain. inhibition, % at 10 µM. hit rate 2.1% among 190,000. AID 1362; in the data active means inhibition above about 58%; tested in S. cerevisiae
Calpain2 inh: calpain II (pig) inhibition. purified calpain II, fluorogenic peptide substrate, 30 min. inhibition, % at 16 µM. hit rate 0.37% among 220,000. AID 1236;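 active means inhibition above about 50%, limit read from the data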
* marks the source's active call; other numbers are inactive results; i = inactive; / = not tested or not shown.

SMILES | L major viab | ROMK primary | Cl transport mod | WT yeast gro inh | Calpain2 inh
Cc1ccc(S(=O)(=O)N(C)C)cc1NC(=O)C(C)Sc1ccccc1 (stereo not given) | -8 | 0.1 | -0.63 | 7 | -12
CCOC(=O)C(CC)/C(C)=N/NC(=O)c1ccc([N+](=O)[O-])cc1 (stereo not given) | 1 | / | 0.87 | 11 | 23
O=C(Nc1cccc(S(=O)(=O)N2CCCCC2)c1)c1ccc([N+](=O)[O-])o1 | 100* | -0.36 | 0.082 | 9 | -2
CCOC(=O)CSc1ccc2ccccc2n1 | 2 | -0.15 | -0.97 | -4 | 1
Cc1ccc(SCC(=O)Nc2ccc(N3CCN(C)CC3)c(F)c2)c(C)c1 | 100* | -0.065 | -0.73 | 12 | 15
CCOc1cc(N2CCOCC2)c(OCC)cc1NC(=O)CSc1ncn[nH]1 | 4 | -0.36 | -0.11 | 0 | 18
NC(=S)NNC(=O)Nc1ccc(Cl)c(Cl)c1 | 49 | -0.18 | 0.95 | -3 | 14
Cc1nn(-c2ccccc2)c(C)c1/C=N/NC(=O)c1cc(-c2ccc(Br)s2)[nH]n1 | 56* | / | / | 45 | -10
O=c1cc(-c2ccccc2Cl)oc2ccc([N+](=O)[O-])c(O)c12 | -2 | 0.35 | 2.4 | 64* | -23
Cc1cc(C(=O)CSc2nc(N)cc(N)n2)c(C)n1-c1cccc(C(F)(F)F)c1 | 82* | -0.19 | 0.74 | -3 | -5
COc1ccc(O)c(/C=N/Nc2nc(Nc3ccccc3)nc(-n3nc(C)cc3C)n2)c1 | 101* | 1.5 | 0.13 | 16 | -144
CCN(CC)C(=O)c1ccc(Cn2cc([N+](=O)[O-])cn2)o1 | 9 | / | / | 1 | -7
COc1cnc(-c2ccccn2)nc1Sc1ccc(F)cc1 | 94* | 0.27 | -0.67 | 68* | -2
Nc1cc([N+](=O)[O-])ccc1O | 98* | 0.88 | -0.097 | -4 | 1
O=c1nc2n(c3c1oc1ccccc13)Cc1ccccc1-2 | 42 | 0.4 | -0.74 | -4 | -72
Cc1cc(C)c(NC(=O)c2ccc(CN3CCc4ccccc4C3)cc2)c(C)c1 | 73* | -0.48 | 0.1 | -17 | 24
Cn1c(=O)n(C)c2cc(S(=O)(=O)N3CCOCC3)ccc21 | -3 | / | 0.28 | -6 | -19
C/C(CCC(C)C)=N\NC(=S)NCc1ccccc1 | 39 | -0.0046 | 2.7 | 60* | 34
COc1ccc(OC)c(NC(=O)c2ccc(Cl)cc2)c1 | -9 | 0.54 | 0.014 | -5 | -2
CCc1nnc(N/N=C/c2c(Cl)cccc2Cl)n1N | 50* | -0.26 | -0.54 | -17 | -3
N#Cc1ccsc1NC(=O)COC(=O)c1cc2ccccc2cc1O | 79* | -0.2 | -0.25 | 1 | 31
CN1CCN(C(=O)/C=C\C(=O)O)CC1 | 49 | 0.59 | 0.62 | 3 | 17
Cc1ccc(OCC(=O)c2ccc3c(c2)CCCC3)cc1C | -3 | / | -1.1 | 58* | -11
NC(=O)Cc1cn(-c2ncc(C(F)(F)F)cc2Cl)c2ccccc12 | 1 | -0.13 | / | 0 | 20
Cc1ccccc1N=Nc1ccc(O)c2ncccc12 | 100* | 0.56 | 41* | 24 | -6
SMILES | L major viab | ROMK primary | Cl transport mod | WT yeast gro inh | Calpain2 inh
CN1CCN(c2oc(Cc3cccc4ccccc34)nc2C#N)CC1 | / | / | -4.7 | / | -15
COc1ccc2nc(SCC(=O)Nc3cc(OC)c(OC)cc3C(=O)O)c(C)cc2c1 | -4 | 0.99 | -0.75 | -5 | -42
Cc1ccc(-n2nc3c(c2NC(=O)C(C)(C)C)CSC3)c(C)c1 | 0 | / | -0.0086 | 10 | -12
CCCN(CC(=O)Nc1cccc(Br)c1)CC(=O)Nc1ccc(F)c(F)c1F | 7 | / | 0.049 | 69* | 22
CC1CCN(CC(O)COC2CCC(C(C)(C)C)CC2)CC1 (stereo not given) | 92* | / | -0.15 | -15 | 5
C=CCc1ccccc1OCC(O)CN(C(C)C)C(C)C (stereo not given) | 100* | / | -0.13 | -12 | -11
COc1ccccc1/C=C/C(=O)c1c2c(c(C)[nH]c1=O)CCCC2 | 77* | -1.1 | -1.4 | -14 | 14
CCNC(=S)Nc1cc(OCC)c(NC(=O)c2ccco2)cc1OCC | 51* | / | -0.015 | 1 | 19
CC(C)C1Nc2c(O)cc(Cl)c([N+](=O)[O-])c2C2C=CCC21 (stereo not given) | -4 | -0.88 | -3.4 | 83* | -38
O=C1CC(c2ccc(F)cc2)CC2=C1C(c1ccc([N+](=O)[O-])o1)Nc1ccccc1N2 (stereo not given) | / | / | -2.4 | / | 11
CS/C(N)=N/S(=O)(=O)c1ccc(NC(C)=O)cc1 | / | / | -0.4 | / | 6
c1ccc(CCn2c(C3CC3)nc3ccccc32)cc1 | 63* | -1.6 | / | -5 | 20
O=C(CSc1nc2ccccc2c(=O)n1-c1ccccc1)NCc1ccc2c(c1)OCO2 | 13 | 0.61 | / | -9 | -3
Cc1cc2oc(=O)cc(CN3CCN(S(=O)(=O)c4cccs4)CC3)c2cc1C | 81* | / | -0.25 | 13 | -19
Cc1nc([N+](=O)[O-])c(Br)n1CC(=O)c1ccccc1 | 96* | 0.69 | / | -10 | -12
c1ccc(-c2ccccc2OCCOCCN2CCNCC2)cc1 | 82* | -0.48 | -0.27 | -6 | -27
O=C(Nc1ncc(Cc2ccccc2Cl)s1)c1ccc([N+](=O)[O-])cc1 | -4 | / | 0.38 | -11 | 6
CCOC(=O)C1=C(C)NC(C)=C(C(=O)OCC)C1C(=O)OCC(=O)N1CCc2ccccc21 | 97* | / | -0.63 | 14 | -44
COCc1nc2ccccc2n1Cc1ccc(Br)cc1 | 8 | / | 0.9 | -6 | 57*
COc1ccc2c(C)cc(N3CCN(c4ccc(F)cc4)CC3)nc2c1 | 87* | -0.03 | 0.1 | 62 | -20
O=C(NNc1nc2c(F)cccc2s1)c1ccc(F)cc1 | -3 | 0.091 | -0.14 | -11 | 0
COc1ccc(C=O)cc1Cn1ccnc1 | -8 | 0.21 | -0.29 | -10 | -31
O=C(/C=C/c1ccccc1O)c1ccc(Cl)cc1 | 100* | / | 0.59 | 48 | 14
CCOc1ccc(-n2c(SCc3nc(-c4cccs4)no3)nnc2-c2ccncc2)cc1 | 62* | / | 0.0017 | -2 | 22
O=C(O)c1cc(-c2ccc(Cl)cc2)n(-c2ccc(Cl)cc2)n1 | 10 | 1.9 | -2.5 | -5 | -38
SMILES | L major viab | ROMK primary | Cl transport mod | WT yeast gro inh | Calpain2 inh
O=C(CN1CCC(n2nnc3cc(F)ccc32)CC1)N1CCCc2ccccc21 | 9 | / | / | -3 | 10
CC(C)OCC(O)CN1CCN(CC(O)COc2ccc3c(c2)OCO3)CC1 (stereo not given) | -5 | -0.013 | 0.69 | 2 | -23
CC(=O)NC(=S)Nc1cccc([N+](=O)[O-])c1 | -5 | 2.6 | -0.25 | 21 | 3
COc1ccccc1/C=C/C1(C(=O)NC2CCCC2)CC(=O)N1c1ccc(F)cc1 (stereo not given) | 85* | -2.7 | 0.64 | -21 | -10
Cc1ccc(S(=O)(=O)N2CCC(C(=O)NCCN3CCCCCC3)CC2)cc1 | 100* | / | -0.0083 | 15 | -16
Cc1ccc(/C=C/C(=O)c2ccccc(=O)c2O)cc1C | 97* | -0.37 | 32* | -20 | -4
Cc1ccc(CSc2ncnc3c2cnn3Cc2ccccc2)cc1 | 4 | 0.88 | 0.18 | 76* | -37
COc1ccccc1Nc1nc(NCc2ccco2)c2ccccc2n1 | / | / | -0.079 | / | 14
COc1ccc(Nc2nc(NCC3CCCO3)c3ccccc3n2)c(OC)c1 (stereo not given) | 100* | -0.16 | -0.34 | 13 | 8
